RE007 growth inh: less growth of the S. pombe RE007 Vpr strain; Potency, µM (highest dose often 92.2 µM), for the others: at the top dose activity change, negative = less growth, most hits filed as inhibitors; S. pombe RE007 Vpr strain, BacTiter-Glo ATP luminescence, 24 h; 0.21% of 360,000 active; active = well fitted falling curve with a large enough effect; inconclusive = small, poorly fitted or top-dose-only effect; inactive = no such curve, though single readings can be large or run the other way; note: nearly all actives have a fitted effect of over 50% in size
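Fission yeast strain RE007, carrying one chromosomally integrated HIV-1 vpr copy, was seeded at OD 0.01 in PMG+AL medium with 23 nL pinned compound. After 24 h at 30 °C and 99% humidity, viability was read by BacTiter-Glo luminescence.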
TbPYK inhibitor: inhibitors of Trypanosoma brucei pyruvate kinase; Q57TT1; TbPYK enzyme, Kinase-Glo Plus ATP luminescence, 45 min; Potency, µM (top dose mostly 76.8 µM), for the others: at the highest dose activity, negative = inhibition, actives largely listed as inhibitors; 0.12% of 410,000 active; note: nearly all actives have a fitted effect of over 50% in size
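T. brucei PYK with substrate was exposed to pin-transferred compounds across a concentration series, then started with 130 uM ADP (final). After 45 min at room temperature, Kinase-Glo Plus luminescence was read, normalized and curve-fitted.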
Sm TGR block: blocks Schistosoma mansoni thioredoxin glutathione reductase; purified TGR, DTNB reduction, TNB absorbance 405 nm; Q962Y6; 3% of 360,000 active; Potency, µM (titrated, usually from 114 µM), inactives show at the highest dose activity change, negative = inhibition, actives largely listed as inhibitors; AID 485364; note: nearly all actives have a fitted effect of over 60% in size
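First, TGR (20 nM dispensed) and NADPH were mixed with compound. Second, a 15 min room-temperature incubation followed. Third, further NADPH and then DTNB were added to start the reaction. Finally, TNB absorbance was monitored kinetically.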
LmPK inhibitor: blocks Leishmania mexicana pyruvate kinase activity; Q27686; purified LmPK, Kinase-Glo ATP luminescence, 1 h; Potency, µM (titrated, usually from 57.5 µM), inactives show top-dose activity change, negative = inhibition, actives largely listed as inhibitors; 0.37% of 290,000 active; AID 1721
Target sequence (Q27686 whole entry, looked up): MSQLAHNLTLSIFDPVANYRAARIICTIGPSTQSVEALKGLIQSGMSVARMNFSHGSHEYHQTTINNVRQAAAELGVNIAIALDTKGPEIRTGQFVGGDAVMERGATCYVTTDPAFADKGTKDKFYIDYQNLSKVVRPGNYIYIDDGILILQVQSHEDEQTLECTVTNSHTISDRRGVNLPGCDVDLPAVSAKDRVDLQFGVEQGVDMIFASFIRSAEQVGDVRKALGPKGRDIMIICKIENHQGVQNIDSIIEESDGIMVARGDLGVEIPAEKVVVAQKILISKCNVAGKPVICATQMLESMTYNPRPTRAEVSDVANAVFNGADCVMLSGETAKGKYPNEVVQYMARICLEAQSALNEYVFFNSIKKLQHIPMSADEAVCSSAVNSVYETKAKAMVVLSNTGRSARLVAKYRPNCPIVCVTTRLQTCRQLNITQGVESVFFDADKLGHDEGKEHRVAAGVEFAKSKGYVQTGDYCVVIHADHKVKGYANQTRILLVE
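Purified LmPK (0.1 nM) with 0.5 mM PEP and 0.1 mM ADP in imidazole buffer pH 7.2 with MgCl2/KCl, 1 h at room temperature. ATP formed was read by luciferase luminescence and normalized to no-enzyme and uninhibited controls.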
An asterisk follows results filed as active; ? = inconclusive; · = no result shown; [ ] = dose if it differs, or a comment. Shown are actives, neighbours in structure and some others; about 3% of the full set was active somewhere. Unless noted, calls come from the whole dose curve; as a rule, active = well fitted curve in the direction sought with a large enough effect; inconclusive = small, poorly fitted or top-dose-only effect, or another doubt; inactive = no such curve, though single readings can be large; an effect the other way counts as inactive or inconclusive. % is set by controls: 0 for no effect and ±100 for the full control effect; potency is the fitted concentration of half-maximal effect.

SMILES | RE007 growth inh | TbPYK inhibitor | Sm TGR block | LmPK inhibitor
Cc1nc2scc(-c3ccco3)c2c(=O)n1/N=C/N(C)C | -11.1% | -9.6% | 25.1µM* | -1.8%
O=C(CN1CCN(Cc2ccccc2Cl)C1=O)NCc1ccccc1Cl | · | -1.8% | 5.01µM* | ·
C=Cc1ccc(Cn2c(C(=O)O)c(CNCCc3ccco3)c3ccc(C)cc32)cc1 | · | -2.9% | 22.4µM* | ·
O=C(c1ccc(Br)o1)N1CCc2ccccc21 | · | · | 6.1% | 14.1µM*
Cc1[nH]c(=O)[nH]c(=O)c1/C=N/NC(=O)[C@@H](NC(=O)OC(C)(C)C)C(C)C | 4.3% | 7.2% | 35.5µM* | 2.4%
CCN1C(=O)[C@H]2[C@@H](c3ccc(-c4ccc(OC)cc4)c(OC)c3)N[C@@](Cc3ccccc3)(C(=O)OC)[C@H]2C1=O | 7.8% | 8.0% | · | ·
CC(=O)OCC1=C(C(=O)O)N2C(=O)C(NC(=O)C(C)Cn3cc(Cl)cn3)C2SC1 (configuration not stated) | 2.1% | -5.5% | 28.2µM* | -2.4%
Nc1ncc2c(n1)CC(c1ccco1)CC2=O (configuration not stated) | -6.6% | -4.5% | 50.1µM* | -1.9%
O=C1CC(c2nc3ccccc3n2Cc2c(F)cccc2Cl)CN1c1cccc(C(F)(F)F)c1 (configuration not stated) | · | 6.6% | 3.6% | ·
COc1ccc(OC)c(-c2csc(N(Cc3ccco3)C(=O)c3ccco3)n2)c1 | 11.3% | 5.9% | -12.1% | 6.8%
COc1ccc(S(=O)(=O)Cc2ccc(C(=O)N3CCc4ccccc4C3)o2)cc1 | -2.0% | -13.9% | 20µM* | 9.4%
CCOC(=O)N1CCN(C(=O)CS(=O)(=O)Cc2nc(-c3ccccc3F)oc2C)CC1 | -13.3% | -16.7% | -29.7% | 4.1%
O=C(Nc1cccc(Cl)c1)C1CCCN(c2nn3cc(-c4ccc(F)cc4)nc3s2)C1 (configuration not stated) | · | 3.0%[15.4 µM] | 1.0% | ·
COCCNC(=O)c1c(NC(=O)c2ccco2)n(Cc2ccccc2)c2nc3ccccc3nc12 | -2.7% | -10.9% | 25.1µM* | 12.1%
CCN1CCc2c(sc(NC(=O)c3ccc(S(=O)(=O)N4CCCC(C)C4)cc3)c2C(=O)OC)C1 (configuration not stated) | · | 0.8% | 3.8% | ·
C[C@]12CCC(=O)C=C1CC[C@@H]1[C@@H]2[C@@H](O)C[C@@]2(C)[C@H]1CC[C@]2(O)C(=O)COP(=O)(O)O | · | -5.4% | · | ·
COc1cc(/C=N/N2C(=O)CSC2=S)cc(Br)c1O | ? | -14.6% | 12.6µM* | -0.4%
CCC(=O)N1CCN(c2ccc(NC(=S)NC(=O)c3cccc([N+](=O)[O-])c3)cc2)CC1 | 3.5% | -4.2% | 10µM* | 6.4%
Cc1ccc(/C=C2\C(=O)NC(=O)N2C)o1 | -1.4% | -25.5% | 35.5µM* | -1.1%
CC(=O)CCc1oc2ccc(C)cc2c1-c1ccc(C)o1 | -23.2% | -11.4% | 25.1µM* | -4.0%
Cc1cncc(C(=O)O)[n+]1[O-] | · | -6.0% | · | ·
CCOC(=O)C1CCCN(CCC(C)c2ccccc2)C1 (configuration not stated) | 14.1% | 27.0% | 1.8% | -4.1%
Cn1cccc1/C=N/N1CCN(Cc2ccccc2Cl)CC1 | -10.3% | -41.8% | 50.1µM* | 0.9%
CCOC(=O)c1c(C)n(C)c2ccc(O)c(CN3CCN(C)CC3)c12 | -19.6% | -5.2% | 35.5µM* | 1.4%
CCN(CC)c1ccc(/C=C2\SC(=O)N(C(C)C)C2=O)o1 | ? | ? | 1.78µM* | 0.3%
SMILES | RE007 growth inh | TbPYK inhibitor | Sm TGR block | LmPK inhibitor
Cc1ccc(C)c(N(C)C(=O)c2cn(C)c(=O)c3ccccc23)c1 | · | -0.2% | -3.8% | ·
O=C(N/N=C/c1ccc2c(c1)OCO2)c1cccs1 | -15.9% | -18.9% | 1.2% | ?
Oc1ccc(N=Nc2ccccc2)o1 | ? | -4.7% | 3.16µM* | -17.5%
COc1ccc(/C=C2/SC(c3ccc(C)cc3)=NC2=O)cc1OC | 0.7% | ? | -35.9% | ?
O=C1c2ccccc2C(O)(Cc2ccccc2)N1Cc1ccco1 (configuration not stated) | 10.9% | -12.2% | 44.7µM* | 2.3%
COc1ccc(N=Cc2sc(O)c3ccccc23)cc1 | -6.0% | 0.4% | -2.6% | -8.2%
O=C(NCc1ccc2[nH]c3c(c2c1)CCCC3)c1ccc(S(=O)(=O)N2CCOCC2)cc1 | 12.0% | 2.9% | -0.7% | -0.5%
CCOc1cc(C2C(C#N)=C(N)OC(C)=C2C(C)=O)cc(Br)c1O (configuration not stated) | -4.6% | -7.1% | 50.1µM* | 5.0%
CCc1ccc2occ(CC(=O)Nc3sc4c(c3C(=O)NCCOC)CCCC4)c2c1 | · | 0.6% | -1.7% | ·
COc1cc(C=C2CCCC(=Cc3ccc(OCC4CO4)c(OC)c3)C2=O)ccc1OCC1CO1 (configuration not stated) | -4.9% | 0.6% | · | ·
Cc1ccc(-n2c([O-])nc(-[n+]3ccccc3)c2C=O)cc1 | 11.5% | -2.2% | 39.8µM* | 6.5%
CCC(=O)Nc1cccc(NC(=S)NC(=O)c2cccs2)c1 | -5.2% | -5.2% | 25.1µM* | -1.3%
COc1ccc(NC2=CC(c3ccc(OC)c(OC)c3)N(c3ccc(OC)cc3)C2=O)cc1 (configuration not stated) | · | -16.2% | -32.2% | -1.4%
Cc1ccc2nc(N3CCN(c4cccc(Cl)c4)CC3)c(-n3nc(C)cc3C)nc2c1 | · | 4.3% | 3.1% | ·
CCOc1ccc(CNC(=O)c2cc3c(s2)-c2ccccc2OC3)cc1 | · | 4.6% | -2.0% | ·
Cc1[nH]n(C)c(=O)c1C(=O)c1c(-c2ccccc2Cl)noc1C | 2.1% | -8.3% | 44.7µM* | 5.1%
O=C(Nc1ccc2nc(SCC(=O)N3CCOCC3)sc2c1)c1cccc(Cl)c1 | · | -1.1% | 5.2% | ·
COc1ccc(Nc2cc(C(=O)NCc3ccccc3)c3ccccc3n2)cc1 | · | 2.1% | -2.5% | ·
CC(=O)N1CCc2c(sc3c2c(=O)n(-c2ccc(C)cc2)c(=O)n3Cc2c(F)cccc2Cl)C1 | · | -3.2% | 1.2% | ·
Cn1c(O)c(C(=Nc2ccccc2)SCc2ccc(Cl)cc2)c(=O)n(C)c1=O | -9.7% | -18.7% | 20µM* | -6.0%
FC(F)OC(Cl)C(F)(F)F (configuration not stated) | · | -9.3% | · | ·
COc1ccccc1CN=Cc1[nH]c2ccc(Br)c(Cl)c2c1O | -17.0% | -3.3% | 11.2µM* | 11.7%
Cc1cc(C)cc(Nc2nc3ccccc3n3cnnc23)c1 | · | -7.1% | 6.3% | ·
CC(C)(C)OC(=O)N1CCC(c2c(C(=O)N3CCN(C(=O)c4ccco4)CC3)cnn2-c2ccc(Cl)cc2)CC1 | · | -10.0% | 2.1% | ·
Cc1n[nH]c(=S)n1/N=C/c1ccc(-c2ccccc2[N+](=O)[O-])o1 | 10.7% | 7.94µM* | 9.7% | -10.9%
COc1ccc([C@H]2CC(=O)C=C(c3ccc4c(c3)sc3ccccc34)C2)cc1 | -13.2% | -2.0% | -6.7% | ·
CC(C)c1cnc2c(c1SCC(=O)Nc1ccc(OC(F)(F)F)cc1)c(=O)n(C)c(=O)n2C | · | -25.0% | 2.9% | ·
